Results published in PubChem BioAssay AID2283176 (EPA ToxCast).
Records with an inconclusive call do not appear. Calls of active or inactive are those of the source. How the source made its calls: active means hit-call score of the fitted dose curve at least 0.9, where 1 is the maximum; inconclusive means response in the unintended direction; inactive means score below 0.9.

What follows are molecules tested against human MAP Kinase-Activated Protein Kinase 5 (MAPKAPK5), MAPKAPK5 (gene 8550) (UniProt Q8IW41) (assay: NVS_ENZ_hMAPKAPK5: NovaScreen (NVS) Enzymatic Assay for human MAP Kinase-Activated Protein Kinase 5 (MAPKAPK5)).
Experimental: NVS_ENZ_hMAPKAPK5 is a biochemical, single-readout assay that uses extracted gene-proteins in a cell-free assay. Measurements were taken 1 hour after chemical dosing in a 384-well plate.NVS_ENZ_hMAPKAPK5 is one of one assay component(s) measured or calculated from the NVS_ENZ_hMAPKAPK5 assay. It is designed to make measurements of enzyme activity, a form of enzyme reporter, as detected with fluorescence intensity signals by Fluorescence and electrophoretic mobility shift technology.Data from the assay component NVS_ENZ_hMAPKAPK5 was analyzed into 1 assay endpoint. This assay endpoint, NVS_ENZ_hMAPKAPK5, was analyzed in the positive analysis fitting direction relative to DMSO as the negative control and baseline of activity. Using a type of enzyme reporter, loss-of-signal activity can be used to understand changes in the enzymatic activity as they relate to the gene MAPKAPK5. Furthermore, this assay endpoint can be referred to as a primary readout, because this assay […]. To generalize the intended target to other relatable targets, this assay endpoint is annotated to the kinase intended target family, where the subfamily is serine/threonine kinase.
Binding assays used specific radioligands (tritiated, iodinated) with non-radioactive competitive displacement ligands in agonist or antagonist protocols (as indicated) and various reference compounds and inhibitors to titrate specific binding to receptors and transporters. Most enzyme assays (CYPs, kinases, phosphatases, proteases, HDACs) used recombinant protein and specific substrates (fluorescence mostly, some colorimetric and radioactive) and inhibitors, followed by a biochemical separation of substrate and product. All assays for the biochemical HTS were initially run in duplicate at a single concentration (10 uM for CYP450 assays and 25 uM for all others). Assay-chemical combinations meeting a pre-defined threshold (e.g., 30% inhibition and other criteria defined below) were then run in singleton concentration-response format with maximum concentration of 20 uM for CYPs and 50 uM for all others. Each assay was run with positive and negative controls, and concurrent controls on every plate. The follow-up (secondary) screen tested active chemical-pairs in concentration series, as well as a few additional assays not tested in the primary screen, some selected negative inactives, and several cases re-run in the concentration series for confirmatory purposes.

Sequence of human MAP Kinase-Activated Protein Kinase 5 (MAPKAPK5), MAPKAPK5 (gene 8550) (Q8IW41 whole entry, looked up): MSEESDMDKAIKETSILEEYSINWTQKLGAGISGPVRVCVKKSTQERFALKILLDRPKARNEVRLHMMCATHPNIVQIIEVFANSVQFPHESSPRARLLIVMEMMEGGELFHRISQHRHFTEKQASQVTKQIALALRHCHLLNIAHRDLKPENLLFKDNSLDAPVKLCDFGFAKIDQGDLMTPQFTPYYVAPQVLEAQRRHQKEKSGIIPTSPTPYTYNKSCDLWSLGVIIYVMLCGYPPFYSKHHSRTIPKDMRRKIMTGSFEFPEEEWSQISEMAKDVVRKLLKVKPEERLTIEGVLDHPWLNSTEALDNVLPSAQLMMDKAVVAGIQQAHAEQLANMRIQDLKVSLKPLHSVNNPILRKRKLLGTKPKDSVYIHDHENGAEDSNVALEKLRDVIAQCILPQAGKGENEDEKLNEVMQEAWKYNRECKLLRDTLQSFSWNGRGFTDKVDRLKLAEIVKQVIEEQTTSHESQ

SMILES | outcome | AC50
CCN(CC)C(=O)c1cccc(C)c1 | inactive | 
S=C(S)NCCNC(=S)S.[Mn+2].[S-]C([S-])=NCCN=C([S-])[S-].[Zn+2] |  | 2.41 µM (active)
O=C(O)C1(C(=O)Nc2ccc(Cl)cc2Cl)CC1 |  | 19.1 µM (active)
CCOC(=O)[C@H](C)Oc1ccc(Oc2nc3ccc(Cl)cc3o2)cc1 | inactive | 
O=C(Nc1ccc([N+](=O)[O-])cc1Cl)c1cc(Cl)ccc1O | inactive | 
N#CSCSc1nc2ccccc2s1 |  | 14.7 µM (active)
S=C([S-])NCCNC(=S)[S-].[Mn+2] |  | 0.789 µM (active)
